# Inconclusive results are not listed. Entries that show only a call come without a potency. Active and inactive are the calls of the source. Calls come from the whole dose curve; as a rule, active = well fitted cell-killing curve with a large enough effect in the repeat runs; inconclusive = weak or mixed curves, or effect the other way; inactive = flat fitted curve, though single readings scatter.
# Assay: Human pregnane X receptor (PXR) small molecule agonists, qHTS cell viability counter screen (AID 1346977); note: nearly all actives have a fitted effect of over 50% in size
# Details: PXR-Luc HepG2 viability, CellTiter-Fluor, 24 h; series mostly up to 92.4 µM
# Excerpt: U.S. Tox21 Program National Center for Advancing Translational Sciences [NCATS] NIH Chemical Genomics Center [NCGC] U.S. Environmental Protection Agency [EPA] National Institutes of Environmental Health Sciences [NIEHS] National Toxicology Program [NTP] U.S. Food and Drug Administration [FDA] Tox21 Assay Overview: The human pregnane X receptor (hPXR) regulates the expression of several drug metabolizing enzymes and induction of these proteins is a major mechanism for developing drug resistance in cancer. One such key enzyme catalyzing the drug metabolism is cytochrome P450 3A4 (CYP3A4). Changes in CYP3A4 expression affect drug metabolism, thereby reducing the therapeutic efficacy and altering toxicological response to a drug and which finally causes adverse drug interaction. To screen Tox21 libraries for compounds that activate hPXR-mediated CYP3A4 gene expression, PXR-Luc HepG2 cells were used. Also cytotoxicity of the compounds was tested in parallel by measuring the cell viability using CellTiter-Fluor assay system in the same wells.
# Tox21 Assay Protocol Summary: PXR-Luc HepG2 cells were dispensed at 2,000 per well in 5uL of assay medium containing 5% charcoal-stripped FBS into white solid bottom 1536-well plates (Corning Life Sciences, Corning, NY) using a Multidrop Combi (Thermo Scientific, Waltham, MA) dispenser. The assay plates were incubated at 37 C and 5% CO2 for 5hr, and then 23nL of compounds dissolved in DMSO and positive control were transferred using a Pintool station (Wako, San Diego, CA). The assay plates were incubated at 37C and 5% CO2 for 24hr. For cytotoxicity read, after 23hr incubation at 37C, 1uL CellTiter-Fluor reagent (Promega Corporation, Madison, WI) was added to each well of the assay plates using Flying Reagent Dispenser (FRD, Aurora Discovery, San Diego, CA). After 1hr incubation at 37C and 5% CO2, the fluorescence signal was quantified using a ViewLux plate reader (PerkinElmer, Shelton, CT).
# Potency is the fitted concentration of half-maximal effect.
row,Structure (SMILES),Potency
1,O=C(Oc1ccc(Br)cc1)N1CCN2CCC1CC2,inactive
2,CN(N=O)C(N)=O,inactive
3,Cc1nc(N)nc(N)n1,inactive
4,C[C@@H]1CN(C2CCC(C#N)(c3ccc(F)cc3)CC2)CC[C@]1(C(=O)O)c1ccccc1 (stereo not given in full),inactive
5,O=CNC(N1CCN(C(NC=O)C(Cl)(Cl)Cl)CC1)C(Cl)(Cl)Cl (stereo not given),inactive
6,N#CC(O)c1ccccc1 (stereo not given),inactive
7,OC(c1ccc(F)cc1)(c1cncnc1)c1ccccc1Cl (stereo not given),inactive
8,ClC(Cl)Br,inactive
9,O=NN1CCCCC1,inactive
10,CCCCOC(=O)c1ccccc1C(=O)O,inactive
11,CCC1(c2ccccc2)C(=O)NC(=O)NC1=O,inactive
12,CNC(=O)Oc1ccccc1C1OCCO1,inactive
13,CCS(=O)(=O)C(C)(C)S(=O)(=O)CC,inactive
14,O=NN1CCN(N=O)CC1,inactive
15,C[N+](=O)[O-],inactive
16,CN1C(=S)CN=C(c2ccccc2)c2cc(Cl)ccc21,inactive
17,CCOC(=O)/C=C(C)/C=C/C[C@@H](C)CCCC(C)C,inactive
18,CNC(=O)Oc1ccc(N(C)C)c(C)c1,inactive
19,CCCCc1c(C)nc(NCC)[nH]c1=O,inactive
20,Cc1ncsc1CCCl,inactive

row,Structure (SMILES),Potency
1,Cc1cnc[nH]1,inactive
2,ClCCCN1CCN(c2cccc(Cl)c2)CC1,inactive
3,CN1CCN(C(=O)O[C@H]2c3nccnc3C(=O)N2c2ccc(Cl)cn2)CC1,inactive
4,C[N+](C)=CCl,inactive
5,CCCCP(CCCC)CCCC,inactive
6,C[C@H]1CCC[C@H](O)CCCCCc2cc(O)cc(O)c2C(=O)O1,48.9 µM (active)
7,CCOP(=O)(N=C1SCCS1)OCC,inactive
8,CNNC,inactive
9,N#CC(CCc1ccc(Cl)cc1)(Cn1cncn1)c1ccccc1 (stereo not given),61.1 µM (active)
10,CCOC(=O)NC(=S)Nc1ccccc1NC(=S)NC(=O)OCC,inactive
11,O=P(O)(Oc1ccccc1)Oc1ccccc1,inactive
12,O=C(Nc1ccccc1)N(Cc1ccc(Cl)cc1)C1CCCC1,61.1 µM (active)
13,CCOP(=O)(OCC)OP(=O)(OCC)OCC,inactive
14,CC(COc1ccc(Oc2ccccc2)cc1)Oc1ccccn1 (stereo not given),inactive
15,COC(=O)C(c1ccccc1)C1CCCCN1 (stereo not given),inactive
16,CCC(Cl)[N+](=O)[O-] (stereo not given),inactive
17,CCCSC(=O)N(CCC)CCC,inactive
18,CC(C=O)Cc1ccc2c(c1)OCO2 (stereo not given),inactive
19,CCOC(=O)CP(=O)(OCC)OCC,inactive
20,COc1cccc(C(=O)NN(C(=O)c2cc(C)cc(C)c2)C(C)(C)C)c1C,inactive

# From PubChem BioAssay (Tox21)
